Test results: PubChem BioAssay AID1347165 (National Center for Advancing Translational Sciences (NCATS), 2019)
Hit rate of the full screen: of about 220,000 compounds, about 5,700 (2.6%) were called active. Roughly 18% stayed inconclusive and do not appear here. Calls follow the shape of the dose curve; as a rule, active = well fitted inhibition curve with a large enough effect; inconclusive = small, poorly fitted or top-dose-only effect; inactive = no such curve, though single readings can be large or run the other way. The full list was thinned out, with actives kept by preference.

The molecules below were run against Lysine-specific demethylase 5B (Homo sapiens) (UniProt Q9UGL1) (assay: Primary screen for KDM5B Histone Demethylases FDH-coupled qHTS). Conditions: FDH-coupled NADH fluorescence (FDH is formaldehyde dehydrogenase); series mostly up to 57.7 µM; activity change, negative = inhibition: at the top concentration.
Chain of Lysine-specific demethylase 5B (Homo sapiens) (Q9UGL1 whole entry, looked up): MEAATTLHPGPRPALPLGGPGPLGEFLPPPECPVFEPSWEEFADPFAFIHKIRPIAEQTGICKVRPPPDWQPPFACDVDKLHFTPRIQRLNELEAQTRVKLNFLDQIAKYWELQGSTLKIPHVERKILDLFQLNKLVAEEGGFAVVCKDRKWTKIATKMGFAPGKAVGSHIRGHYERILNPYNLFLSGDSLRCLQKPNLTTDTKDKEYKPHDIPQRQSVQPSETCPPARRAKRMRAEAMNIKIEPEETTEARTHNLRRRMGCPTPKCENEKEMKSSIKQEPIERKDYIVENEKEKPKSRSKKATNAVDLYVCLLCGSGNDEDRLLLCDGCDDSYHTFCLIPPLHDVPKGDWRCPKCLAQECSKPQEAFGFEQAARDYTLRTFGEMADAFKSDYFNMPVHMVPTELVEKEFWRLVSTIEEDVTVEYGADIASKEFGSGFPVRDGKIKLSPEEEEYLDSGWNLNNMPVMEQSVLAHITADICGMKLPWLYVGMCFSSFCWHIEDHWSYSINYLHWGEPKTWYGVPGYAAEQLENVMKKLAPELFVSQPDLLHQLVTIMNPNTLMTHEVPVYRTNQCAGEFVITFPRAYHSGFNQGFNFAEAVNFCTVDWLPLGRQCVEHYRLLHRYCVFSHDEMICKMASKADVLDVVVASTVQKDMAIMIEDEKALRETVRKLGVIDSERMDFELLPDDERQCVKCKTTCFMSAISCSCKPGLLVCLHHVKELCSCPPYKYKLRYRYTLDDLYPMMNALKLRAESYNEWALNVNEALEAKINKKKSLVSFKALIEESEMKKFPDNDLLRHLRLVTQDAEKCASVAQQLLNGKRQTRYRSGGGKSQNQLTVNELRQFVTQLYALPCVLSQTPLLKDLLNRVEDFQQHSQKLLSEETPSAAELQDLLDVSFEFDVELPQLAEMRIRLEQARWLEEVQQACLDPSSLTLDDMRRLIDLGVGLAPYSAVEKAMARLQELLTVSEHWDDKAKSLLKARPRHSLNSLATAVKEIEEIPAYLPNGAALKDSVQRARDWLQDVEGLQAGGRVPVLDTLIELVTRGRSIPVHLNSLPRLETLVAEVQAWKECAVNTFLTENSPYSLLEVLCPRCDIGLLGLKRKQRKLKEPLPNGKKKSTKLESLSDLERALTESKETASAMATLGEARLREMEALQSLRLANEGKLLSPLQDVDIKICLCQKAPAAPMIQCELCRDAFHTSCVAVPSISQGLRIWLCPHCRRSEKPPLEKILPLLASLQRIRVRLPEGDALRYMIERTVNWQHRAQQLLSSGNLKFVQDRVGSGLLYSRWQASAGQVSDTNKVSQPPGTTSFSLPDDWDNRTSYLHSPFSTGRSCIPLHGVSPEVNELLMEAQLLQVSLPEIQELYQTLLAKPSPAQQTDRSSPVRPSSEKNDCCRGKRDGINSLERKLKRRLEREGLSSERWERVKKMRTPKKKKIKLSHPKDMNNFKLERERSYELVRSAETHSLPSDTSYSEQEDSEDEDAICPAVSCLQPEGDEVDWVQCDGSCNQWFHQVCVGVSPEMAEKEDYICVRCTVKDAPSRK
How it was run: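 Here, H3K4me3 peptide (12.5 µM in substrate mix) is demethylated by KDM5BΔAP, 200 nM final, after 10 min compound exposure. Formaldehyde product is coupled through FDH (0.25 U/mL in mix) to NADH fluorescence; 30-min ΔRFU feeds dose-response curves.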
Also: nearly all actives have a fitted effect of over 70% in size.
For activity change, negative = inhibition in this document: 0% is about no effect.
Potency is read from the fitted curve at half-maximal effect.

With CC1CCN(c2ccc(NC(=O)Cn3c(-c4cscn4)nc4ccccc43)cc2)CC1 as the molecule, how does the “activity change, negative = inhibition” value read?
The value was -5.67% (inactive).

COc1cc(F)ccc1-c1ccc(COc2ccc3c(cnn3CCC(=O)O)c2)cc1 was tested. Which “activity change, negative = inhibition” value did it give?
Its value is -20.4% [at 86.2 µM] (inactive).

With COCCc1noc(-c2ccc(NC(C)c3ncccc3C)nc2)n1 (stereo not drawn) as the molecule, how does the Potency read?
The Potency was 28.2 µM (active).

For Cc1cccnc1NC(=O)C1c2ccccc2C(=O)N(C2CCCC2)C12CCCC2 (stereo not drawn), which Potency is on record?
The Potency was 15.8 µM (active).

Which “activity change, negative = inhibition” value does the source give for CC(C)C1=C/C(=C/c2ccccc2)C(C)/C(=C/c2ccccc2)C1=O (stereo not drawn) here?
Its value is -32% (inactive).

How did the “activity change, negative = inhibition” value turn out when Cc1cc(C)c2nc(SCC(=O)NC(=O)NC(C)(C)C)cc(C)c2c1 was run?
Its value is 1.49% (inactive).

How did the “activity change, negative = inhibition” value turn out when Cc1nn(CC(=O)NC(C)(C)C)c(C)c1S(=O)(=O)N1CCCC(C(=O)N2CCC(C)CC2)C1 (stereo not drawn) was run?
The value was 16.9% (inactive).

How did the “activity change, negative = inhibition” value turn out when N#Cc1ccc(O[C@@H]2COCC[C@H]2NC(=O)CCCn2cccn2)cc1 was run?
Its value is -3.46% (inactive).

How did the “activity change, negative = inhibition” value turn out when CCCn1c(CN2CCCCC2)nc2cc(NC(=O)c3cc(OC)c(OC)c(OC)c3)ccc21 was run?
Its value is 5.88% (inactive).

For COc1ccc(OCC2(C)COc3ccc(C(=O)Nc4cccnc4)cc3N2)cc1 (stereo not drawn), which Potency is on record?
The Potency was 31.6 µM (active).

How did the “activity change, negative = inhibition” value turn out when CC1CCC2(CC1)NC(=O)N(CC(=O)NCc1ccco1)C2=O (stereo not drawn) was run?
Its value is 10.1% (inactive).

For O=C(c1ccco1)N1Cc2[nH]cnc2C[C@H]1c1nc(-c2ccncc2)no1, which “activity change, negative = inhibition” value is on record?
The value was -23.5% [at 86.2 µM] (inactive).

How did the “activity change, negative = inhibition” value turn out when CCNC(=O)NC(=O)C(C)Sc1nc(-c2ccccc2)c(-c2ccccc2)o1 (stereo not drawn) was run?
The value was -0.479% (inactive).

Cc1ccc(C)c(N2CCN(C(=O)Cn3nc(C)c4sc5ccccc5c4c3=O)CC2)c1 was tested. Which “activity change, negative = inhibition” value did it give?
Its value is -5.55% (inactive).

How did the “activity change, negative = inhibition” value turn out when Cc1cc(C)n(CC(=O)N2CC[C@@H]3CN(S(C)(=O)=O)[C@@H]3C2)n1 was run?
The value was -16.1% (inactive).

Cc1nc(-c2cn(C3CCCN(C(=O)c4sccc4C)C3)nn2)no1 (stereo not drawn) was tested. Which “activity change, negative = inhibition” value did it give?
The value was 5.05% (inactive).

For CN(C)CCN(Cc1ccc(Cl)cc1)C(=O)c1ccncc1, which “activity change, negative = inhibition” value is on record?
The value was -6.95% (inactive).

How did the “activity change, negative = inhibition” value turn out when CCN1CCC(N(Cc2cccs2)C(=O)Nc2cc(Cl)ccc2C(=O)OC)CC1 was run?
The value was -26.5% (inactive).

With Cc1nc2scc(CC(=O)NC(C)C)n2c(=O)c1-c1cc(C)n(-c2cccc(Cl)c2)n1 as the molecule, how does the Potency read?
Its Potency is 28.2 µM (active).

For CC(O)CNC(=O)c1ccc(-c2ncc3cnc(C4=CCOCC4)cn23)cc1 (stereo not drawn), which Potency is on record?
Its Potency is 35.5 µM (active).

Which “activity change, negative = inhibition” value does the source give for COc1ccccc1NC(=O)C1CCN(c2nc3ccccc3nc2OC)CC1 here?
Its value is 35.1% (inactive).

For O=c1[nH]c(C2CCCN(Cc3ccc(-c4ccsc4)cc3)C2)nc2ccc(F)cc12 (stereo not drawn), which Potency is on record?
Its Potency is 79.4 µM (active).

COCCNC(=O)C1CCN(S(=O)(=O)c2ccc3c(ccn3C)c2)CC1 was tested. Which “activity change, negative = inhibition” value did it give?
Its value is 18.1% (inactive).

COCC(=O)N[C@H]1CO[C@H]2[C@@H]1OC[C@@H]2Nc1nccc(C(C)(C)C)n1 was tested. Which “activity change, negative = inhibition” value did it give?
The value was 2.28% [at 86.2 µM] (inactive).

For Cc1cc(Cl)ccc1-c1ccc(CN)cc1, which “activity change, negative = inhibition” value is on record?
The value was -4.89% [at 149 µM] (inactive).

With COc1ccc(NC(=O)O[C@@H]2CO[C@H]3[C@@H]2OC[C@@H]3NC(=O)C2CCCCC2)cc1 as the molecule, how does the “activity change, negative = inhibition” value read?
Its value is 0.55% [at 86.2 µM] (inactive).

With O=C(Nc1ccccc1)O[C@@H]1CO[C@H]2[C@@H]1OC[C@@H]2NS(=O)(=O)c1cccc2cccnc12 as the molecule, how does the “activity change, negative = inhibition” value read?
Its value is -31.2% (inactive).

Which “activity change, negative = inhibition” value does the source give for Clc1ccc2[nH]c3c(c2c1)CCCC3 here?
Its value is -23.8% (inactive).

How did the “activity change, negative = inhibition” value turn out when CCc1cccc2c(C(=O)C(Nc3cccc(CO)c3)c3ccccc3)c[nH]c12 (stereo not drawn) was run?
Its value is -20.6% (inactive).

O=C(COc1ccc2c(=O)c(-c3ccccc3)coc2c1)N1CCN(c2ccccn2)CC1 was tested. Which “activity change, negative = inhibition” value did it give?
Its value is -1.74% (inactive).

Which Potency does the source give for COc1ccccc1-c1[nH]nc2ncc(-c3cccc(CO)c3)nc12 here?
The Potency was 39.8 µM (active).

Which “activity change, negative = inhibition” value does the source give for CCOc1ccccc1NC(=O)Cc1c(C)[nH]n(-c2nc(-c3ccccc3)cs2)c1=O here?
Its value is -0.446% (inactive).

With O[C@@H]1C[C@@H](c2nc(-c3ccc4c(c3)OCO4)no2)N(Cc2ccc(-c3ccccn3)cc2)C1 as the molecule, how does the Potency read?
Its Potency is 25.1 µM (active).

Cc1ccccc1OCc1nnc(SCC(=O)c2ccc(Cl)cc2)n1C was tested. Which “activity change, negative = inhibition” value did it give?
Its value is -16.4% (inactive).

With CCc1ccc(NC(=O)Cn2ccn3nc4c(c3c2=O)CCCC4)cc1 as the molecule, how does the Potency read?
Its Potency is 20 µM (active).

Which “activity change, negative = inhibition” value does the source give for Cc1ccc(C(=O)NCc2nc(C)cs2)cn1 here?
The value was 9.74% (inactive).

How did the “activity change, negative = inhibition” value turn out when N#Cc1cccnc1-c1cccc(C(=O)O)c1 was run?
The value was 19.4% [at 149 µM] (inactive).

For Cc1nn(CC(=O)O)c(=O)c2nc(C(C)C)sc12, which “activity change, negative = inhibition” value is on record?
Its value is 2.56% (inactive).

Which “activity change, negative = inhibition” value does the source give for Cc1ccccc1/C=C1\Oc2cc(OS(C)(=O)=O)ccc2C1=O here?
Its value is -4.69% (inactive).

COc1ccc(NC(=O)O[C@@H]2CO[C@H]3[C@@H]2OC[C@@H]3NC(=O)NC2CCCCC2)cc1 was tested. Which “activity change, negative = inhibition” value did it give?
The value was -26.3% [at 86.2 µM] (inactive).

For COc1ccc(S(=O)(=O)N2CCC(C)CC2)c2cccnc12, which “activity change, negative = inhibition” value is on record?
The value was 12.9% (inactive).

How did the “activity change, negative = inhibition” value turn out when CCOc1ccc(CC(=O)N2CCC(C3CCN(C(=O)NC)CC3)C2)cc1 (stereo not drawn) was run?
The value was 4.36% (inactive).

With Cc1ccccc1N(C)C1CN(Cc2cccc3ccccc23)C1 as the molecule, how does the “activity change, negative = inhibition” value read?
The value was 8.42% [at 149 µM] (inactive).

Which “activity change, negative = inhibition” value does the source give for Cc1nc2cc(NC(=O)c3ccc(C(=O)c4ccccc4)cc3)ccc2o1 here?
The value was 3.23% (inactive).

How did the “activity change, negative = inhibition” value turn out when O=C1Nc2ccccc2CC12CCN(CC1CC1)C2 (stereo not drawn) was run?
The value was 20.3% [at 86.2 µM] (inactive).

How did the “activity change, negative = inhibition” value turn out when Cc1oc(-c2cccs2)nc1CC(=O)N1CCC2(CC1)NC(=O)NC2=O was run?
The value was -260% (inactive).

How did the “activity change, negative = inhibition” value turn out when CN(C(=O)Cn1c(=O)n(C)c(=O)c2sccc21)c1ccccc1 was run?
Its value is -13.8% (inactive).

Cc1cc(NC(=O)CCSc2nnc3c(Cl)cc(C(F)(F)F)cn23)no1 was tested. Which “activity change, negative = inhibition” value did it give?
Its value is -3.18% (inactive).

Which “activity change, negative = inhibition” value does the source give for CNC(=O)c1cccc(-c2cnc3[nH]cc(CC(=O)NCc4cccc(F)c4)c3c2)c1 here?
The value was -2.5% [at 86.2 µM] (inactive).

For CCCS(=O)(=O)N1CCC(Nc2nccnc2OCC)CC1, which Potency is on record?
Its Potency is 15.8 µM (active).

With CC(C)(C)c1ccnc(N[C@H]2CO[C@H]3[C@@H]2OC[C@H]3OC(=O)Nc2cccc(C(F)(F)F)c2)n1 as the molecule, how does the “activity change, negative = inhibition” value read?
The value was -8.49% (inactive).

With O=C(c1ccc2cc[nH]c2c1)N1CCC2(CC1)N=C(c1ccc(Cl)cc1)NO2 as the molecule, how does the Potency read?
The Potency was 28.2 µM (active).

Which “activity change, negative = inhibition” value does the source give for Cc1ccccc1NC(=O)CN1C(=O)C(C)(C)c2ccccc21 here?
Its value is -4.69% (inactive).

How did the Potency turn out when OCc1cccc(-c2cc(C3=CCOCC3)c3cncn3c2)c1 was run?
The Potency was 31.6 µM (active).

How did the “activity change, negative = inhibition” value turn out when Oc1c(C=Nc2ccc(F)c(Cl)c2)ccc2ccccc12 was run?
Its value is 11.3% (inactive).

Which “activity change, negative = inhibition” value does the source give for N#Cc1ccccc1Sc1ccccc1C(=O)NC1CCCCC1 here?
Its value is 17.8% (inactive).

Which “activity change, negative = inhibition” value does the source give for CN(CC(=O)NCCN1CCOCC1)S(=O)(=O)c1ccc(F)cc1 here?
Its value is 18% (inactive).

Which “activity change, negative = inhibition” value does the source give for CCn1c(=O)c2ccccc2n(CC(=O)Nc2ccccc2C(F)(F)F)c1=O here?
The value was 2.98% (inactive).

How did the Potency turn out when Cc1noc(C)c1-c1cnc2[nH]cc(CC(=O)N3CCOCC3)c2c1 was run?
Its Potency is 35.5 µM (active).

How did the “activity change, negative = inhibition” value turn out when CN(Cc1cccc2ccccc12)C1CCc2ccccc21 (stereo not drawn) was run?
Its value is -26.7% [at 86.2 µM] (inactive).

Which “activity change, negative = inhibition” value does the source give for Cc1ccc2c(CN3CCN(CCc4ccccn4)CC3)cc(=O)oc2c1 here?
Its value is -23.1% (inactive).

Which Potency does the source give for CC(=O)c1ccc(NC(=O)N2CCc3c(nc(-c4ccc(F)cc4)[nH]c3=O)C2)cc1 here?
The Potency was 25.1 µM (active).

Which “activity change, negative = inhibition” value does the source give for CC(C)C(=O)Nc1ccc2oc(-c3cccc(Cl)c3)nc2c1 here?
Its value is -19.6% (inactive).

Cc1nc2cc(NC(=O)c3cccc(S(=O)(=O)Nc4ccc(SC(F)F)cc4)c3)ccc2o1 was tested. Which “activity change, negative = inhibition” value did it give?
The value was -21.1% (inactive).

With CNCCCNC(=O)C(=O)Nc1cccc2[nH]ccc12 as the molecule, how does the “activity change, negative = inhibition” value read?
The value was 77.9% (inactive).

Which “activity change, negative = inhibition” value does the source give for O=C(Cc1cccc(F)c1)NC1CCC(c2ccccc2)CC1 (stereo not drawn) here?
Its value is -0.961% (inactive).

Which “activity change, negative = inhibition” value does the source give for CC(C)(C)c1ccnc(N[C@H]2CO[C@H]3[C@@H]2OC[C@@H]3NC(=O)CC2(CC(=O)O)CCCC2)n1 here?
Its value is -9.63% (inactive).

How did the “activity change, negative = inhibition” value turn out when CC(C)NC(=O)NC(=O)CSc1nc(-c2ccco2)nc2ccccc12 was run?
Its value is -18.9% (inactive).
